Rows were chosen to be rich in hits. Some 10% of all compounds tested hit in one or more screens of this group.
NPR1 antag: human Npr1 receptor antagonism; 76,000 compounds, 1.6% hits; Potency, µM (doses to about 46.3 µM), usual class: inhibitors; P16066; AID 1347048; HEK293 hNpr1 GloSensor cGMP, ANP-stimulated luminescence; calls by dose curve; note: nearly all actives have a fitted effect of over 60% in size
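Compound pre-incubated 30 min at room temperature on GloSensor-loaded HEK293 cells stably carrying hNpr1 and the pGS-40F cGMP biosensor. Stimulation uses hNppA at 0.1 nM final; luminescence is taken at baseline and 20 min post-agonist.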
HEK293 tox: HEK 293 cell cytotoxicity | 94,000 compounds, 6.6% hits | Potency, µM (titrated, usually from 115 µM), usual class: inhibitors | HEK 293 viability, ATP luminescence (CellTiter-Glo), 48-72 h | AID 1345083; note: nearly all actives have a fitted effect of over 60% in size
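Cytotoxicity was scored by loss of ATP-coupled luminescence (CellTiter-Glo) in HEK 293 cells. Compound treatment ran 48 or 72 hr at 37 degree Celsius, 5% CO2, 95% humidity.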
FLuc inh: Photinus pyralis luciferase inhibition | P08659 | purified P. pyralis luciferase, luminescence, biochemical | Potency, µM (titrated, usually from 115 µM), hits mostly inhibitors | 76,000 compounds, 2.5% hits | AID 1347043; note: nearly all actives have a fitted effect of over 65% in size
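Purified P. pyralis luciferase (10nM final) in 50mM Tris acetate pH 7.5, 10mM Mg acetate, 0.01% Tween-20, 0.05% BSA with 10uM D-luciferin and 10uM ATP. Compounds titrated qHTS. Luminescence imaged on CCD.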
GPT2 inhibitor: inhibitors of human GPT2 alanine aminotransferase | Recombinant GPT2, coupled pyruvate oxidase/HRP Amplex Red fluorescence | 100,000 compounds, 0.25% hits | Potency, µM (titrated, usually from 57.7 µM), most hits filed as inhibitors | Q8TD30; note: nearly all actives have a fitted effect of over 60% in size
Target sequence (Q8TD30 whole entry, looked up): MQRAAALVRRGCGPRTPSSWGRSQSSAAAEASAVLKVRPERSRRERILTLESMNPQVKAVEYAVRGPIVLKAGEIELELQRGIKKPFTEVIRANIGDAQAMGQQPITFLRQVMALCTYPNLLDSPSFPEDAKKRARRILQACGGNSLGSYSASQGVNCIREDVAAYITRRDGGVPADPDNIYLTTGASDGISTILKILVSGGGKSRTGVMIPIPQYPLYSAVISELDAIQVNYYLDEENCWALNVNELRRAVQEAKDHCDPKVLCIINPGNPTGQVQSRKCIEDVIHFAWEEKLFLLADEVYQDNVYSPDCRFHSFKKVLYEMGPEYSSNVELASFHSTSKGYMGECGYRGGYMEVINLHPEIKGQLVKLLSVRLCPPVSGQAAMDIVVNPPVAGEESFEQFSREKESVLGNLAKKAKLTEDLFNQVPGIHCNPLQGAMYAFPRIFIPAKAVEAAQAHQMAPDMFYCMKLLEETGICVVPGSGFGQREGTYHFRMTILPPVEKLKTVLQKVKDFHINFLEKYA
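GPT2 10ng/uL, a-KG 250uM, L-Ala 2mM, HEPES pH7.5 + 0.0001% Tween; 30 min RT. Then Amplex mix (PO/HRP/ThPP), 30 min RT dark, fluorescence. AOA 50uM used as positive control.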
NIH3T3 tox: kills NIH 3T3 cells; Potency, µM (doses to about 96.7 µM), hits mostly inhibitors; NIH 3T3 viability, CellTiter-Glo ATP luminescence, 48-72 h; 94,000 compounds, 4.3% hits; note: nearly all actives have a fitted effect of over 55% in size
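Luminescent ATP readout (CellTiter-Glo, 10 min RT) after 48 or 72 hr compound exposure of NIH 3T3 cells seeded at 400 cells/well in 1536-well format; quantitative HTS.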
Hits are given with their value; n = inactive; u = inconclusive; x = no result given; [ ] = remark or other dose. Unless noted, calls come from the whole dose curve; as a rule, active = well fitted curve in the direction sought with a large enough effect; inconclusive = small, poorly fitted or top-dose-only effect, or another doubt; inactive = no such curve, though single readings can be large; an effect the other way counts as inactive or inconclusive.

SMILES	NPR1 antag	HEK293 tox	FLuc inh	GPT2 inhibitor	NIH3T3 tox
Cc1noc(C)c1-c1cc2c(cc(C)n2C)c(-c2ccc(CO)cc2)n1	n	u	n	n	32µM
O=C(NCCc1ccccc1)C1CCN(C(=O)c2ccc(-c3cccs3)cc2)CC1	x	n	x	x	n
CC(C)C[C@@H]1N[C@H](C(=O)NC(C)C)Cc2cn(Cc3ccncc3)c3cccc1c23	u	u	n	n	32µM
COc1ccc2c(c1)O[C@H](O[C@@H]1O[C@H](CO)[C@@H](O)[C@H](O)[C@H]1O)C(=O)N2	x	x	x	n	x
Cn1nc(-c2ccncc2)cc1NC(=O)C1CCCC1	x	n	x	n	n
O=C(NC1CCCC1)N1CCCC(C(=O)N2CCCC(c3nc4ncccc4[nH]3)C2)C1 (stereo unspecified)	x	n	x	n	n
O=C(CN1C(=O)NC(c2ccc(Cl)cc2)C2=C1COC2=O)Nc1ccc(Cl)cc1F (stereo unspecified)	n	u	n	n	35µM
CN1CCCCCC(O)c2cc(C(=O)NCCc3c[nH]c4ccccc34)ccc21 (stereo unspecified)	n	u	n	n	u
COc1ccc(C(=O)NC2CCCN(c3ccnc4ccnn34)C2)cc1 (stereo unspecified)	x	31.6µM	x	n	u
COc1ccc(C(=O)NC2CCN(c3cc(-c4ccc(Cl)cc4)[nH]n3)CC2)cc1	n	n	n	n	n
O=C(NC1CCN(c2ccnc3ccnn23)C1)c1ccc(F)cc1 (stereo unspecified)	x	u	x	n	n
COc1ccc(NC(=O)c2cc3c(N4CCSCC4)nc(C)cn3n2)cc1OC	n	n	n	n	n
Cc1ccc(-c2cc3c(=O)n(CCNC(=O)c4cc(Cl)ccc4F)ccn3n2)c(C)c1	n	u	u	n	n
COc1cccc(N2C(=O)NC(=NC3CCCC3)C23CCN(Cc2ccc(N(C)C)cc2)C3)c1 (stereo unspecified)	x	u	x	n	u
COc1ccccc1CN1CC[C@H]2COC(=O)N2c2cc(F)ccc2C1	n	n	n	n	n
CC(C(=O)NC1CC1)N1C(=O)COc2ccc(C(=O)COc3cccc(Cl)c3)cc21 (stereo unspecified)	n	u	n	n	u
Cc1nc(C)c(C(=O)N2CC(Oc3ccc(-c4noc(-c5ccccc5)n4)cc3)C2)s1	u	n	u	n	n
Cc1noc(C)c1C(=O)N1CC(CN2C(=O)c3c(c(C)nn3-c3ccccc3)C2C)C1 (stereo unspecified)	x	n	x	x	n
CC(C)CCN1CCC(N2CCN(C(=O)c3cc(F)cc(F)c3)CC2)C1=O (stereo unspecified)	n	n	n	n	n
Cc1nn(-c2ccccc2)c2c1C(C(C)C)N(C1CCN(C(=O)N(C)C)CC1)C2=O (stereo unspecified)	x	44.7µM	x	x	u
Cc1ccc(-c2cc(N3CCC(CNC(=O)c4n[nH]c5c4CCCC5)CC3)n[nH]2)cc1	u	u	u	u	28.2µM
CC(C)CNC(=O)c1ccc2c(c1)NC(C)(COc1ccc3[nH]ccc3c1)CO2 (stereo unspecified)	n	u	n	n	89.1µM
CCOC(=O)C1(Cc2cccc(OC)c2)CCCN(C(=O)CSc2ccncc2)C1 (stereo unspecified)	n	28µM	n	u	n
COc1cccc(-c2noc3c2CN(C(=O)c2ccc(C)cc2OC)CC3)c1	u	u	n	n[11.5 µM]	u
N#Cc1ccc(CN2CCC[C@H]2c2nc(-c3ccnc(N4CCOCC4)c3)no2)cc1	u	u	n	n	n
SMILES	NPR1 antag	HEK293 tox	FLuc inh	GPT2 inhibitor	NIH3T3 tox
COC(=O)N1CCN(c2nccc(Nc3ccccc3Cl)n2)CC1	x	u	x	n	u
O=C(Nc1cccnc1)c1nc2c(o1)CCN(CCCc1ccccc1)CC2	n	u	n	n	u
Cc1csc(Nc2ccc3c(n2)CN(C)C(=O)CO3)n1	n	18µM	n	u	32µM
Cc1cccc(CN2CCNc3cnc(OCc4cccnc4)cc3C2)c1	u	100µM	n	n	u
Cc1noc(-c2cn(C3CCN(C(=O)Cc4ccc(Br)cc4)CC3)nn2)n1	n	n	n	n	u
OCC1(Cc2ccccc2Cl)CCN(Cc2cc3ccccc3o2)CC1	u	18µM	n	n	u
O=C(NC1CCCCCC1)c1ccc2oc(-c3ccncc3Cl)nc2c1	x	n	x	n	n
C[S+](=O)([O-])N1CCC(Cn2ccc3c(N4CCOCC4)nc(-c4cccc5[nH]ccc45)cc32)CC1	n	u	n	n	n
CCOc1ccc(C(=O)NC2CCCN(c3cc(-c4ccc(OC)cc4)[nH]n3)C2)cc1OCC (stereo unspecified)	n	u	n	n	n
CC(C)c1cnc(C2CCN(C(=O)OC(C)(C)C)CC2)[nH]1	x	n	x	u	n
COc1ccc(CN2CCCC3(C2)C(=NC2CCCC2)NC(=O)N3c2cccnc2)cc1 (stereo unspecified)	x	n	x	n	22.4µM
CNC(=O)c1cc(C2CC2)nc2c1c(C1CCN(C(=O)N(C)C)C1)nn2C (stereo unspecified)	x	n	x	x	n
Cc1ccccc1-c1nccc2c(=O)cc(N3CCOCC3)oc12	n	u	n	n	35.5µM
Cc1nc(-c2cccc(Cl)c2)n(CC(=O)Nc2ccc(F)cc2)c(=O)c1CCO	n	40µM	n	n	u
COc1ccccc1-c1nccc2c(=O)cc(C3=CCOCC3)oc12	n	63.1µM	n	n	12.6µM
CCc1ccc(NC(=O)Cn2c(-c3cccc(Cl)c3)nc(C)c(CCO)c2=O)cc1	n	28µM	n	n	u
Cc1ccc(C(=O)N2CCc3[nH]nc(C(=O)NCCCc4ccccc4)c3C2)cc1F	x	u	x	n	u
Cc1nn2c(c1-c1ccccc1Oc1ccccc1)N(Cc1ccc(OCC(=O)O)cc1)CCC2	n	n	n	n	u
C#CCNC(=O)c1nc2cccnc2n(C2CC2)c1=O	x	n	x	n	n
CCOC(=O)[C@H]1[C@@H](O)C(=O)N(Cc2ccccc2)C12CCN(C(=O)CC(C)(C)C)CC2	x	u	x	x	22µM
Cc1onc(-c2cnn(C)c2NCc2ccc(C#N)cc2)c1C(=O)N(C)c1ccccc1	n	u	n	n	45µM
Fc1ccc(CN2CCNc3cnc(OCc4cccnc4)cc3C2)cc1F	u	u	n	n	u
COc1ccccc1-c1nccc2c(=O)cc(N3CCOCC3)oc12	n	u	n	u	25.1µM
CCc1nc(NCc2cn[nH]c2-c2ccc(Cl)cc2)c2cnn(C)c2n1	n	u	n	n	45µM
COC(=O)[C@@H]1Cc2ncn(Cc3ccc(Cl)cc3)c2CN1Cc1cccs1	u	u	n	u	89µM
COc1ccc(Cl)cc1NC(=O)CCC1CCCN(C(=O)c2ccoc2C)C1 (stereo unspecified)	n	32µM	n	n	u
CC1(COCC2CC2)COc2ccc(C(=O)Nc3cccc([S+](C)(=O)[O-])c3)cc2N1 (stereo unspecified)	n	100µM	n	n	u
Cn1c2c(c3cc(F)ccc31)CN(C(=O)Nc1ccc(F)c(Cl)c1)CC2	u	31.6µM	u	n	12.6µM
C[S+](=O)([O-])Nc1cccc(-c2cc3c(ccn3Cc3ccncc3)c(N3CCOCC3)n2)c1	n	n	n	u	u
